# Measured values taken from PubChem BioAssay (NCI).
# Values joined by “and” are separate entries in the source; they are usually repeats but may differ in a detail not shown here. Equal entries are not always repeated. About 83,000 compounds went through this panel and 20% of them were active in at least one assay; those are over-represented in the sample as a whole.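 A percent growth of 40 corresponds to 60% growth inhibition; 0 means no net growth; -100 means all cells died. Active threshold: below 10.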 Active and inactive are the calls of the source.
# System: HL-60(TB) leukemia
# Assay: NCI-60 one-dose screen, 48 h (100 = growth as untreated, 0 = no growth, -100 = all killed)
# Details: 10 µM unless noted
row,Structure (SMILES),growth
1,Cc1ccc(NC(=O)Nc2ccc(Nc3ncnc4sc5c(c34)CCOC5)cc2)cc1Cl,108% (inactive)
2,Cc1c(C(=O)/C=C/c2csc3ccccc23)[n+](=O)c2ccccc2n1[O-],67.7% (inactive)
3,COc1ccc2[nH]cc(-c3nc(-c4c[nH]c5ccncc45)cs3)c2c1,3.64% (active)
4,CCN(Cc1ccc(CN(CC)C(=O)C(Br)Br)cc1)C(=O)C(Br)Br,13.1% (inactive)
5,Cc1cc(C)cc(S(=O)(=O)n2ccc(-c3ccc4c(c3)CCC(C)(C)O4)n2)c1,99.8% (inactive)
6,O=C(Nc1ccccc1Cl)Oc1ccc(-c2ccccc2)cc1,97.4% (inactive)
7,O=S(=O)(NCCNc1cc(-c2cn(-c3ccccc3)nc2-c2cccc(O)c2)ccn1)c1ccc(Br)cc1,11.1% (inactive)
8,CCOc1ccc2nc3cc(N)ccc3c(N)c2c1,117% (inactive) and 86.7% (inactive)
9,CCCCN1CCN(c2ccc3nc(-c4ccc5nc(-c6cc(OC)c(OC)c(OC)c6)[nH]c5c4)[nH]c3c2)CC1,85.7% (inactive)
10,CN1CCN(Cc2occc(=O)c2O)CCN(C)CCN(Cc2occc(=O)c2O)CC1,98.8% (inactive) and 48.1% (inactive)
11,O=C1/C(=C/c2ccccc2)SC(=S)N1CCc1ccc(O)cc1,94.9% (inactive)
12,COC(=O)[C@]12CC[C@@H](C)[C@H](C)[C@@H]1C1=CC[C@@H]3[C@@]4(C)C(C=O)=C[C@@](C)(COC(C)=O)[C@@H]4[C@H](O)C[C@@]3(C)[C@]1(C)CC2,-24.7% (active)
13,C=C1C(=O)O[C@H]2[C@H]1CC/C(COC(=O)C(=O)c1cn(C)c3ccc(Cl)cc13)=C\CC[C@@]1(C)O[C@@H]21,-35.1% (active)
14,N#CC1c2ccccc2C=CN1C(=O)c1ccccc1 (centres undefined),93.2% (inactive) and 71.1% (inactive)
